# CR mimetic SO: caloric restriction mimetics inhibiting age-related superoxide in yeast; S. cerevisiae aged cells, superoxide DHE fluorescence; active compounds read low; superoxide response (% of plate mean), % at 10 µM; 0.18% of 330,000 active; AID 2690;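 active = superoxide response under a set limit, about three screen SD below normal, cut at about 65% in these data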;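 note: yeast aged for seven days with compound at 30 °C before DHE staining; 100% = average MFI of all compound-treated wells on the plate with controls excluded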
# TIM10 inh: growth inhibitors of TIM10 yeast strain; S. cerevisiae TIM10 strain growth, BacTiter-Glo luminescence, 24 h; inhibition, % at 10 µM; 1.4% of 330,000 active; AID 463195;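 active = inhibition of 40% or more at the single tested concentration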;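 note: wild-type TIM10 isogenic control strain grown at permissive 25 °C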
# tim10-1 inh: inhibits growth of tim10-1 mutant yeast; S. cerevisiae tim10-1 ts strain growth, BacTiter-Glo, 24 h; inhibition, % at 20 µM; 2.2% of 330,000 active; AID 463190;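 active = inhibition of at least 40%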;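 note: mutant grown at 25 °C; 0% = DMSO wells with yeast and 100% = wells holding no yeast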
# tim23-1 inh: growth inhibitors of tim23-1 mutant yeast; AID 463212; S. cerevisiae tim23-1 growth, BacTiter-Glo luminescence, 24 h; 1.3% of 330,000 active; inhibition, % at 20 µM;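 active = growth inhibition of the mutant yeast at or above 50%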;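 note: temperature-sensitive mutant grown at 25 °C; plate controls were DMSO-treated mutant yeast for no effect and medium wells lacking yeast for full effect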
# NLRP3 yeast inh: inhibitors of NALP3 inflammasome in yeast; AID 2825; inhibition, % at 10 µM; Yeast reconstituted NLRP3/ASC/caspase-1, beta-gal luminescence, 24 h; 0.39% of 330,000 active;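 active = inhibition of 50% or more; inactive = inhibition below 50%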;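 note: plate controls were induced DMSO wells for no effect and uninduced yeast grown without galactose for full effect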
# tim10-1 confirm: tim10-1 yeast growth inhibition, confirmed. shares compounds with tim10-1 inh. S. cerevisiae tim10-1 ts strain growth, BacTiter-Glo, 24 h. inhibition, % at 20 µM. 56% of 7,400 active. AID 463213;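 active = inhibition of yeast growth at or above a set limit in either of two repeat tests at 20 µM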;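 note: tim10-1 mutant grown at permissive 25 °C to find synthetic lethal compounds; 0% = DMSO yeast wells and 100% = medium wells without yeast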
# Starred values were filed as active, the others as inactive; · = no result shown; ! = a repeat was not active. The list is not random: actives were taken first. Their share in the collection is about 3.8%.
SMILES,CR mimetic SO,TIM10 inh,tim10-1 inh,tim23-1 inh,NLRP3 yeast inh,tim10-1 confirm
Cn1nc(C(F)(F)F)c(C(=O)Nc2ccc(F)cc2F)c1Sc1cccc(C(F)(F)F)c1,94.2,23.1,39.3,21.3,16.0,·
O=C1c2cccc(Cl)c2C(=O)c2c1cccc2N1CCCC1,95.5,38.1,53.3*,41.7,26.8,38.3*
O=[N+]([O-])c1ccccc1S(=O)(=O)Nc1ccc2c(c1)OCCO2,101.8,13.9,9.0,18.9,17.7,·
Nc1ccc(-n2cnc3cc([N+](=O)[O-])ccc32)cc1,94.2,7.5,10.3,11.1,33.8,·
C/C(CC(=O)Nc1ccc(C)c(Cl)c1)=N\NC(=O)c1ccco1,105.3,31.0,40.8*,44.8,12.2,-0.4
Cn1nnnc1Sc1ncnc2scc(-c3cccc(F)c3)c12,113.1,1.4,-3.2,3.1,27.7,·
CCOC(=O)c1cc2c(ccc3nc(C)c(C)c32)[nH]c1C,106.3,24.4,49.8*,18.4,6.5,13.2
Fc1ccccc1CNc1ccc(Cl)c(Cl)c1,97.6,13.5,61.3*,30.2,18.5,68.9*
Cc1c([N+](=O)[O-])c(C(=O)Sc2ccc(Br)cc2)nn1C,109.2,15.6,46.7*,24.1,10.1,45.9*
COc1ccc(OC)c(NS(=O)(=O)c2c(C)nc3sccn3c2=O)c1,103.3,12.8,14.4,20.2,14.3,·
Cc1[nH][nH]c(=O)c1C(c1c(C)[nH][nH]c1=O)c1cn(Cc2cccc3ccccc23)c2ccccc12,108.3,10.5,48.2*,49.4,11.0,33.3*
CCn1c(SCc2cccc(C)c2)nnc1-c1ccccc1,126.2,29.2,47.4*,37.3,-8.0,29.1
Cc1cccc(SCC(=O)Nc2ccc3c(c2)OCCO3)c1,110.0,1.1,6.6,24.5,35.8,·
O=c1[nH]c(-c2ccccc2)nnc1-c1ccccc1,100.7,-7.3,-30.0,-8.6,3.9,·
COc1ccc(NC(=O)C2CCCN2C(=O)Nc2ccc(OC)cc2)cc1 (configuration not stated),·,8.4,6.7,-2.0,-2.4,·
CC(=O)c1ccc(N2CCN(C(=O)c3cc(-c4ccncc4)nc4ccc(Cl)cc34)CC2)cc1,99.6,21.8,-3.1,-26.3,-3.5,·
Cc1ccc(C)c(CNS(=O)(=O)c2c(C(=O)N3CCCC3)c(C)n(C)c2C)c1,94.1,7.9,4.9,-3.7,3.9,·
CC(=O)N1CCN(CC(=O)Nc2cc(F)ccc2C)CC1,102.0,-1.3,-25.7,0.0,15.2,·
Cn1nc(C(F)(F)F)c(C(=O)Nc2ccc(F)cc2F)c1Sc1cccc(Cl)c1,95.2,16.9,44.3*,26.9,-9.3,34.3*
Cc1ccc(C(=O)c2oc3nc(C)cc(C)c3c2N)cc1,100.7,13.9,11.4,18.0,31.3,·
Cc1nc(SCC(=O)N2CCN(c3ccccc3)CC2)c2oc3ccccc3c2n1,118.9,30.7,47.5*,40.2,42.7,42.6*
O=C1CN(c2ccccc2)C(=S)N1c1ccccc1,108.4,4.3,18.4,42.3,12.6,·
CC(C)c1c(C(=O)N/N=C/c2ccc3c(c2)OCO3)nnn1-c1nonc1N,98.6,1.8,11.1,18.6,23.3,·
Cc1cccn2c(=O)c3cc(C(=O)NC4CCCCC4)c(=N)n(Cc4ccc(F)cc4)c3nc12,87.4,5.0,42.0*,21.4,6.9,-8.9
CCCOc1ccc(C(=O)CCC(=O)NNC(=O)Cn2nc(C)cc2C)cc1,91.2,-5.5,-12.9,-8.6,7.5,·
SMILES,CR mimetic SO,TIM10 inh,tim10-1 inh,tim23-1 inh,NLRP3 yeast inh,tim10-1 confirm
N#CC1=C(SCC(=O)c2ccc(Cl)cc2)NC2=C(C(=O)CCC2)C1c1ccco1 (configuration not stated),108.7,30.6,46.0*,25.4,8.3,22.7
COc1ccc(-c2nc(C)ncc2-c2ccccc2)c(O)c1,98.7,4.7,41.0*,23.4,-2.6,16.6
CC(C)Oc1ccc(Cl)cc1Nc1nc(NCCO)nc(N2CCCC2)n1,105.6,14.5,41.0*,40.3,22.2,7.6
Cc1ccc(OCCn2cnc3cc([N+](=O)[O-])ccc3c2=O)cc1,107.6,25.9,45.9*,18.2,22.5,22.1
O=C(CN1CCN(c2nc(-c3ccc(F)cc3)cs2)CC1)Nc1ccc2c(c1)OCO2,93.8,6.0,45.7*,27.4,20.0,26.9
Cc1cc(C)cc(NC(=O)CN2CCCN(S(=O)(=O)c3ccc(Br)s3)CC2)c1,130.0,29.4,44.2*,30.6,10.3,24.4
Cc1ccc(-c2ccc(=O)n(CC(=O)N3CCN(c4cc(Cl)ccc4C)CC3)n2)cc1,126.7,13.2,43.3*,37.4,4.5,27.9
OC(c1cccc(OCc2ccccc2)c1)c1nnc(-c2ccccc2)o1 (configuration not stated),86.2,16.4,44.0*,17.2,-5.2,27.8
O=C(Nc1nc2c(Cl)cccc2s1)C1CC1,101.6,-18.4,55.7*,46.1,0.2,-9.6
Cc1ccc(-n2c(Cc3cccn3C)nnc2SCC(=O)N2CCc3ccccc32)cc1,118.4,32.7,42.6*,34.7,11.6,22.3
CCc1cc(C(=O)NCC(c2cccs2)N2CCOCC2)sc1C (configuration not stated),92.2,-5.3,19.7,6.7,2.5,·
Cc1ccc(S(=O)(=O)N(c2nc(N(C)C)nc(N(C)C)n2)n2cnnc2)cc1,101.4,15.8,4.7,18.3,3.1,·
Cc1sc(NC(=O)c2ccco2)c(C(c2ccc(F)cc2)N2CCN(C)CC2)c1C (configuration not stated),108.0,35.4,56.3*,17.7,-0.6,30.4
CN(C)CC/C=C1/c2ccccc2Sc2ccc(Cl)cc21,91.0,20.2,40.5*!,-19.0,46.1,26.9
Cc1cc(C(=O)COc2cccnc2[N+](=O)[O-])c(C)n1Cc1cccs1,88.8,-0.1,10.5,-14.1,13.4,·
Cc1ccc(/C=C2\CCC3=C2OC(N)=C(C#N)C3c2ccc(C)cc2)cc1 (configuration not stated),107.6,20.3,46.5*,37.6,3.3,34.3*
Cc1cc2n(n1)C(c1ccco1)Nc1ccccc1-2 (configuration not stated),104.5,6.7,14.9,21.3,11.3,·
O=[N+]([O-])c1ccc(/C=N/n2c(COc3ccccc3)n[nH]c2=S)cc1,109.5,19.3,7.9,11.7,24.6,·
COc1cc(/C=C2/SC(=S)N(CC(=O)O)C2=O)ccc1OCC(=O)Nc1ccc(C)c(C)c1,116.1,10.2,-3.1,-2.0,15.8,·
O=C(O)/C(=C\c1ccc(-c2ccccc2[N+](=O)[O-])o1)c1ccccc1,99.5,12.0,40.2*,13.6,25.5,51.5*
CC1=C(/C=C/C(C)=C/C=C/C(C)=C/CO)C(C)(C)CCC1,99.6,21.9,43.6*,33.9,7.9,15.1
CCC(=O)Nc1ccc(C(=O)CN2CCC(C)CC2)cc1,82.8,2.3,5.2,12.3,-7.5,·
CC[C@@]12C(=O)N(c3cccc(Cl)c3)C(=O)N1[C@H](c1ccc(Br)cc1)[C@@H]1C(=O)N(C(C)(C)C)C(=O)[C@@H]12,92.4,11.0,14.2,19.6,8.1,·

# High-throughput results as filed in PubChem BioAssay.
